MCF10A rerep: A quantitative high throughput screen for small molecules that induce DNA re-replication in MCF 10a normal breast cells. actives 2.9% (n = 350,000). AID 624296, 2012. MCF 10A DNA re-replication, Hoechst nuclear intensity, 48 h. Potency, µM (titrated, usually from 46.1 µM), usual class: activators; further: nearly all actives have a fitted effect of over 50% in size
ELG1 repair inh: qHTS screen for small molecules that inhibit ELG1-dependent DNA repair in human embryonic kidney (HEK293T) cells expressing luciferase-tagged ELG1 | HEK293T ELG1-luciferase reporter, luminescence, 16 h; DNA damage induced by 5-fluorouridine | Potency, µM (doses to about 46.1 µM), hits mostly inhibitors | actives 2.3% (n = 330,000) | AID 504467, 2011; further: nearly all actives have a fitted effect of over 55% in size
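5-Fluorouridine DNA damage + compound/DMSO, 2,000 cells/well, 16 h, 37 °C/5% CO2. ONE-Glo, 30 min RT, luminescence. Readout = decrease in reporter signal.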
SW480 rerep: A quantitative high throughput screen for small molecules that induce DNA re-replication in SW480 colon adenocarcinoma cells. SW480 DNA re-replication, Hoechst DNA content imaging, 48 h. Potency, µM (highest dose often 46.1 µM), most hits filed as activators. actives 1.8% (n = 340,000); further: nearly all actives have a fitted effect of over 55% in size
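Hoechst fluorescence of nuclei (405 nm excitation, 500-530 nm emission) measured by plate-scanning imager after 48 hr compound exposure at 37 C; re-replication scored as increased number of nuclei with elevated intensity.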
KB-V1 MDR tox: qHTS assay for MDR1-selective chemotherapeutics: Primary screen using the drug-selected MDR subline cells KB-V1; actives 3.4% (n = 400,000); AID 1347076, 2019; KB-V1 MDR cells viability, CellTiter-Glo, 72 h; Potency, µM (top dose mostly 46.1 µM), most hits filed as cytotoxic; further: nearly all actives have a fitted effect of over 60% in size
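Compound-treated KB-V1 multidrug-resistant cells, 72 h, 37 degrees C; viability by CellTiter-Glo. Fitted qHTS curves give the values.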
KB-3-1 cytotox: qHTS assay for MDR1-selective chemotherapeutics: Primary screen using the parental adenocarcinoma cell KB-3-1. actives 1.4% (n = 400,000). Potency, µM (highest dose often 46.1 µM), usual class: cytotoxic. KB-3-1 viability, CellTiter-Glo ATP luminescence, 72 h. AID 1347075, 2019; further: nearly all actives have a fitted effect of over 60% in size
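KB-3-1 parental drug-naive adenocarcinoma cells in DMEM/10% FBS, incubated 72 h at 37 C with pin-transferred compounds across a concentration series. Viability by CellTiter-Glo luminescence; concentration-response curves fitted after normalization.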
Numbers stand for hits; – = inactive; ? = inconclusive; · = not tested or not shown; ! = a repeat was not active; [ ] = dose if it differs, or a comment. Rows were chosen to be rich in hits. Some 8.2% of all compounds tested hit in one or more screens of this group. The call rests on the fitted dose curve; in most records, active means well fitted curve in the direction sought with a large enough effect; inconclusive means small, poorly fitted or top-dose-only effect, or another doubt; inactive means no such curve, though single readings can be large; an effect the other way counts as inactive or inconclusive.

SMILES	MCF10A rerep	ELG1 repair inh	SW480 rerep	KB-V1 MDR tox	KB-3-1 cytotox
Nc1[nH]n2c(=O)c3c(nc2c1N=Nc1ccccc1)CCCC3	?	?	–	13µM	12µM
Cc1ccc(C(=O)Nc2ccc(NC(=O)c3ccco3)c(C)c2)cc1	–	?	–	?	–
COc1ccc(NC(=O)CSc2nnc(Cc3cccn3C)n2CCc2ccccc2)cc1OC	–	–	–	15µM	–
COc1ccccc1/C=N/NC(=O)c1ccc(-c2ccccc2)cc1	18.4µM	?	–	–	–
CCN1CCN(Cc2ccc(NC(=O)c3ccc(C)c(NC(=O)C(=O)c4c[nH]c5ccccc45)c3)cc2C(F)(F)F)CC1	23µM	?	?	?	?
O=C(NC(c1ccccc1)c1c(O)ccc2ccccc12)c1ccccc1Cl (stereo not drawn)	23.1µM	–	?	20.6µM	?
O=C(CC12CC3CC(CC(C3)C1)C2)N1CCCOC1	–	–	–	–	–
CCCCN(CC)CCCNC(=O)c1cc2c(=O)n(C)c3ccccc3c2n1C	?	?	–	–	16.4µM
O=C(NCc1ccc(F)cc1)C1CCCCN1S(=O)(=O)c1ccc(F)cc1 (stereo not drawn)	·	·	·	–	–
CCOC(=O)c1sc(N(Cc2ccccc2)C(=O)COC(=O)c2ccccc2O)nc1C	–	–	–	–	–
Cc1ccc(C)c(-n2c3nc(=O)[nH]c(=O)c-3cc3cc([N+](=O)[O-])ccc32)c1	?	–	3.2µM	–	23µM
CCN(Cc1ccncc1)S(=O)(=O)c1ccc(C(C)=O)cc1	?	6.5µM	?	?	?
COC(=O)c1ccc(NC(=O)CCc2c(C)nn(-c3ccc(N4CCOCC4)nn3)c2C)cc1	·	·	·	–	–
S=C1SCN(Cc2cccs2)CN1Cc1cccs1	·	·	·	–	?
CC(=O)COc1cc(C)cc2oc(=O)cc(-c3ccccc3)c12	–	–	–	–	–
COc1ccc(-n2c(SC(C)C(=O)Nc3ncc(Cl)cc3Cl)nc3ccccc32)cc1 (stereo not drawn)	?	–	?	2.1µM	21µM
Cc1ncc(CO)c2c1Oc1nc(-c3ccccc3)nc(SCC(=O)Nc3cccc(O)c3)c1C2	16µM	?	?	–	?
CCOc1ccccc1NC(=O)CN1C(=O)C2(SCC(=O)N2c2ccc(C)cc2)c2ccccc21 (stereo not drawn)	·	·	·	–	?
CCN(Cc1ccc(Cl)s1)C(=O)c1cccc(OCc2c(C)noc2C)c1	?	?	–	5.8µM	?
O=C(NC1CCCCC1)c1nc(-c2c(F)cccc2F)oc1-c1ccccc1	·	·	·	?	–
COc1ccc(-c2csc(NC(=S)NC(=O)c3ccc4ccccc4c3)n2)cc1OC	?	–	15µM	?	?
O=C(Cn1c(=O)ccc2cc(S(=O)(=O)N3CCCC3)ccc21)Nc1ccc(Cl)cc1	·	·	·	–	–
O=C(Nc1nc2ccccc2s1)c1cc2c(s1)-c1ccccc1OC2	?	?	6.51µM	–	–
C=CCn1c(N)c(C(=O)Nc2ccc(C)cc2)sc1=S	–	?	–	18µM	–
CCCCc1ccc(NC(=O)c2ccc(NS(C)(=O)=O)cc2)cc1	–	–	–	–	–
SMILES	MCF10A rerep	ELG1 repair inh	SW480 rerep	KB-V1 MDR tox	KB-3-1 cytotox
Cc1cc(C)c2nc3sc(C(=O)N4CCOCC4)c(N)c3cc2c1	?	?	?	?	0.26µM
O=C(COC(=O)c1c2c(nc3ccccc13)/C(=C/c1cccc([N+](=O)[O-])c1)CCC2)NC1CCS(=O)(=O)C1 (stereo not drawn)	?	7.3µM	·	23µM	?
CC1CCCC(C)N1C(=O)COC(=O)CNC(=O)c1ccccc1 (stereo not drawn)	–	–	–	–	–
CCOCCCNC(=S)NCCCNc1nc2c(C)c(C)ccc2cc1C#N	18.4µM	?	20.6µM	?	–
COc1ccc(C(=O)c2ccccc2C(=O)c2ccccc2)cc1	–	·	–	18µM	–
CCN(CC)c1ccc(/C=N/NC(=O)c2ccoc2C)c(O)c1	?	?	13µM	?	12µM
O=C(Nc1ccc(Cl)cc1C(=O)c1ccccn1)c1ccccc1	·	·	·	?	–
Cc1ccc(/C=N/NC(=O)C2COc3ccccc3O2)s1 (stereo not drawn)	1.8µM	–	2.8µM	?	2.1µM
CCN1CCN(Cc2ccc(NC(=O)c3cc(NC(=O)c4cnn(-c5ccccc5)c4N)cc(OC)c3)cc2C(F)(F)F)CC1	15µM	–	–[9.22 µM]	–	–
O=C(OCC(=O)N1CCN(C(=O)c2ccco2)CC1)c1cn(-c2ccccc2)nc1-c1ccccc1	–	?	–	–	?
CCc1nc2ccc(C(=O)Nc3ccc(OC)c(OC)c3)cn2c1N(CCC(C)C)CCN(C)C	·	·	·	–	–
CC1C2=C(CC(C)(C)CC2=O)NC2=C1C(=O)CC(C)(C)C2	5.8µM	–	–	–	–
O=C(NC(Cc1c[nH]c2ccccc12)C(=O)Nc1ccc(OC(F)(F)F)cc1)c1cccs1 (stereo not drawn)	?	–	?	?	12µM
N#CC1=C(N)Oc2cc(N)ccc2C1c1ccsc1 (stereo not drawn)	–	–	–	–	–
CS(=O)(=O)c1ccc(C(=O)OCC(=O)NC23CC4CC(CC(C4)C2)C3)cc1[N+](=O)[O-]	4.1µM	–	?	–	–
O/N=C/c1ccc2cccc(OCc3ccccc3)c2n1	–	–	–	–	–
CCOc1ccc(C(C)NC(=O)C2CCN(S(=O)(=O)c3ccc(OC)cc3)CC2)cc1OCC (stereo not drawn)	–	·	–	21µM	–
CC1=C(C(=O)Nc2cccnc2)C(c2cccc(F)c2)n2nc(SCc3ccccc3)nc2N1 (stereo not drawn)	·	·	·	–	–
CCC(=O)NN1CCN(c2ccncc2S(=O)(=O)N2CCCCC2)CC1	–	–	–	–	–
COc1cccc(CN2CCN(CC(=O)Nc3ccccc3Cl)CC2)c1	–	13µM	–	–	–
Cc1cccc(Nc2ncnc3ccc(Br)cc23)c1	–	?	–	–	–
COc1ccc(Cn2nnnc2C(c2ccccn2)N2CCN(c3cc(Cl)ccc3C)CC2)cc1 (stereo not drawn)	–	?	?	13µM	?
COC(=O)c1ccc(OC)c(CN2CCCN(Cc3ccc(C)cc3)S2(=O)=O)c1	·	·	·	–	–
Cc1cccc(N(CC(=O)NCc2ccco2)S(=O)(=O)c2ccccc2)c1	·	·	·	?	–
